{
  "source": "paper PMC11062922",
  "about": "(Nature Chemical Biology, 2023)",
  "parameters_in_all_cases": "species or system human, MV4-11 + K-562 + COLO205 + SK-N-BE2 + OVCAR-8",
  "key": {"NEK1": {"tested_on": "NEK1", "settings": "read-out: apparent Kd; compound concentrations: 100 nM and 1000 nM (sheet 'Samples'), CATDS: 0.147931725525974; n = 1"}, "TESK2": {"tested_on": "TESK2", "settings": "read-out: apparent Kd; compound concentrations:100 nM and 1000 nM (sheet 'Samples'); n = 1"}, "RAF1": {"tested_on": "RAF1", "settings": "read-out: apparent Kd; compound concentrations: 100 nM and 1000 nM (sheet 'Samples'), CATDS: 0.155550656381887; n = 1"}, "PHKG2": {"tested_on": "PHKG2", "settings": "read-out: apparent Kd; compound concentrations: 100 nM and 1000 nM (sheet 'Samples'), CATDS: 8.5402919050668602E-3; n = 1"}, "PRKACA": {"tested_on": "PRKACA", "settings": "read-out: apparent Kd; compound concentrations: 100 nM and 1000 nM (sheet 'Samples'), CATDS: 7.7130843989671599E-3; n = 1"}, "MAPK7": {"tested_on": "MAPK7", "settings": "read-out: apparent Kd; compound concentrations: 100 nM and 1000 nM (sheet 'Samples'), CATDS: 3.6148838376291702E-2; n = 1"}, "MAP3K5": {"tested_on": "MAP3K5", "settings": "read-out: apparent Kd; compound concentrations: 100 nM and 1000 nM (sheet 'Samples'), CATDS: 5.5720140806326597E-2; n = 1"}, "CDK12": {"tested_on": "CDK12", "settings": "read-out: apparent Kd; compound concentrations:100 nM and 1000 nM (sheet 'Samples'); n = 1"}, "CDK13": {"tested_on": "CDK13", "settings": "read-out: apparent Kd, n = 1"}, "IRAK1": {"tested_on": "IRAK1", "settings": "read-out: apparent Kd, n = 1"}, "SLK": {"tested_on": "SLK", "settings": "read-out: apparent Kd, n = 1"}, "ARAF": {"tested_on": "ARAF", "settings": "read-out: apparent Kd, compound concentrations: 100 nM and 1000 nM (sheet 'Samples'), n = 1"}, "CSNK1G3": {"tested_on": "CSNK1G3", "settings": "read-out: apparent Kd; compound concentrations:100 nM and 1000 nM (sheet 'Samples'); n = 1"}, "PI4KA": {"tested_on": "PI4KA", "settings": "read-out: apparent Kd; compound concentrations:100 nM and 1000 nM (sheet 'Samples'); n = 1"}, "DHCR24": {"tested_on": "DHCR24", "settings": "read-out: apparent Kd, n = 1"}, "SLC25A6;SLC25A4": {"tested_on": "SLC25A6;SLC25A4", "settings": "read-out: apparent Kd, n = 1"}, "PSMC3": {"tested_on": "PSMC3", "settings": "read-out: apparent Kd, n = 1"}, "CAMK2D": {"tested_on": "CAMK2D", "settings": "read-out: apparent Kd, n = 1"}, "AKT3": {"tested_on": "AKT3", "settings": "read-out: apparent Kd; compound concentrations:100 nM and 1000 nM (sheet 'Samples'); n = 1"}, "EPHA7": {"tested_on": "EPHA7", "settings": "read-out: apparent Kd; compound concentrations:100 nM and 1000 nM (sheet 'Samples'); n = 1"}, "[1]": {"settings": "compound concentrations:100 nM and 1000 nM (sheet 'Samples')"}},
  "note": "Like-named read-outs stand apart in the source and are kept apart here.",
  "data": [
    {"smiles": "COc1cc(Nc2nccc(N3CCC(NC(=O)c4cccc(C#N)c4)C3)n2)cc(OC)c1OC", "note": "(stereo not drawn) [GSK1379751A]", "values": [
      {"measurement": "potency estimated from few doses", "setting": "NEK1", "result": 1860, "unit": "nM"}
    ]},
    {"smiles": "CCn1cc(-c2ccnc3[nH]c(-c4cccc(CN(C)C)c4)cc23)c(-c2ccc(NC(=O)N(C)C)cc2)n1", "note": "[GSK1070916]", "values": [
      {"measurement": "potency estimated from few doses", "setting": "TESK2", "result": 1310, "unit": "nM"}
    ]},
    {"smiles": "CCc1nc(-c2cccc(N(C)S(=O)(=O)c3ccccc3)c2)c(-c2ccnc(Nc3ccc(N4CCN(C(C)=O)CC4)nc3)n2)s1", "note": "[GSK1645895A]", "values": [
      {"measurement": "potency estimated from few doses", "setting": "RAF1", "result": 1420, "unit": "nM"}
    ]},
    {"smiles": "O=C1N=C(NCc2cccs2)SC1Cc1ccc2ncccc2c1", "note": "(stereo not drawn) [RO4629078-000]", "values": [
      {"measurement": "potency estimated from few doses", "setting": "PHKG2", "result": 1040, "unit": "nM"},
      {"measurement": "potency estimated from few doses", "setting": "PRKACA", "result": 1470, "unit": "nM"}
    ]},
    {"smiles": "CN1C(=O)c2ccccc2N(C)c2nc(Nc3cnn(C4CCNCC4)c3)ncc21", "note": "[XMD-17-51]", "values": [
      {"measurement": "potency estimated from few doses", "setting": "MAPK7", "result": 101, "unit": "nM"}
    ]},
    {"smiles": "CNC1=NC(=O)/C(=C/c2ccc3ncccc3c2)S1", "note": "[RO4595949-000]", "values": [
      {"measurement": "potency estimated from few doses", "setting": "MAP3K5", "result": 1240, "unit": "nM"}
    ]},
    {"smiles": "N#Cc1cccc(Nc2nccc(-c3cnn4ncccc34)n2)c1", "note": "[GW778894X]", "values": [
      {"measurement": "potency estimated from few doses", "setting": "CDK12", "result": 541, "unit": "nM"},
      {"measurement": "potency estimated from few doses", "setting": "CDK13; [1]", "result": 1160, "unit": "nM"},
      {"measurement": "potency estimated from few doses", "setting": "IRAK1; [1]", "result": 896, "unit": "nM"}
    ]},
    {"smiles": "COc1cc2ncn(-c3cc(OCc4cccs4)c(C(N)=O)s3)c2cc1OC", "note": "[GSK312948A]", "values": [
      {"measurement": "potency estimated from few doses", "setting": "SLK; [1]", "result": 262, "unit": "nM"}
    ]},
    {"smiles": "CC(C)c1nc(-c2cccc(NS(=O)(=O)c3c(F)cccc3F)c2F)c(-c2ccnc(Nc3ccc(N4CCOCC4)nc3)n2)s1", "note": "[GSK2008607A]", "values": [
      {"measurement": "potency estimated from few doses", "setting": "ARAF; CATDS: 1.81049419419274E-2", "result": 2030, "unit": "nM"}
    ]},
    {"smiles": "CNC(=O)c1ccccc1Nc1nc(Nc2cccc(CS(C)(=O)=O)c2)ncc1C.O=CO", "note": "[GSK1520489A]", "values": [
      {"measurement": "potency estimated from few doses", "setting": "IRAK1; compound concentrations: 100 nM and 1000 nM (sheet 'Samples'), CATDS: 1.0270392688251299E-2", "result": 1150, "unit": "nM"},
      {"measurement": "potency estimated from few doses", "setting": "SLK; compound concentrations: 100 nM and 1000 nM (sheet 'Samples'), CATDS: 2.2249249802163501E-2", "result": 107, "unit": "nM"}
    ]},
    {"smiles": "Nc1nc(N)c2nc(-c3ccccc3)[nH]c2n1", "note": "[SKF-12778]", "values": [
      {"measurement": "potency estimated from few doses", "setting": "CSNK1G3", "result": 1180, "unit": "nM"},
      {"measurement": "potency estimated from few doses", "setting": "PI4KA", "result": 1400, "unit": "nM"}
    ]},
    {"smiles": "CC(=O)N1CCN(c2ccc(Nc3nccc(-c4sc(C(C)C)nc4-c4cccc(NS(=O)(=O)c5ccccc5)c4)n3)cn2)CC1", "note": "[GSK1645872A]", "values": [
      {"measurement": "potency estimated from few doses", "setting": "ARAF; CATDS: 2.3399978491415799E-2", "result": 1560, "unit": "nM"}
    ]},
    {"smiles": "CC(=O)c1c(-c2ccncc2)[nH]c(-c2ccncc2)c1C", "note": "[GW493036X]", "values": [
      {"measurement": "potency estimated from few doses", "setting": "CSNK1G3", "result": 842, "unit": "nM"},
      {"measurement": "potency estimated from few doses", "setting": "DHCR24; [1]", "result": 1240, "unit": "nM"}
    ]},
    {"smiles": "O=S(=O)(c1ccc(-c2ccnc3[nH]ccc23)cc1)N1CCCC1", "note": "[GSK846226A]", "values": [
      {"measurement": "potency estimated from few doses", "setting": "SLC25A6;SLC25A4; [1]", "result": 2020, "unit": "nM"}
    ]},
    {"smiles": "COc1ccc(Nc2nccc(N3CCC(NC(=O)Nc4cccc(OC)c4)C3)n2)cc1", "note": "(stereo not drawn) [GSK1379742A]", "values": [
      {"measurement": "potency estimated from few doses", "setting": "DHCR24; compound concentrations: 100 nM and 1000 nM (sheet 'Samples'), CATDS: 0.157459675408709", "result": 1060, "unit": "nM"}
    ]},
    {"smiles": "Fc1cccc(COc2ccc(Nc3ncncc3C#Cc3ccccc3)cc2Cl)c1", "note": "[GW651576X]", "values": [
      {"measurement": "potency estimated from few doses", "setting": "PSMC3; compound concentrations: 100 nM and 1000 nM (sheet 'Samples'), CATDS: 4.80880541633023E-2", "result": 1950, "unit": "nM"}
    ]},
    {"smiles": "COc1cccc(C2=C(c3cn(C)c4c(C)cccc34)C(=O)NC2=O)c1", "note": "[RO3301012-000]", "values": [
      {"measurement": "potency estimated from few doses", "setting": "SLC25A6;SLC25A4; compound concentrations: 100 nM and 1000 nM (sheet 'Samples'), CATDS: 9.9606855520270293E-2", "result": 1850, "unit": "nM"}
    ]},
    {"smiles": "COc1ccc(-c2nn3ncccc3c2-c2ccnc(Nc3ccc4c(c3)OCCO4)n2)cc1", "note": "[GW827106X]", "values": [
      {"measurement": "potency estimated from few doses", "setting": "CDK13; compound concentrations: 100 nM and 1000 nM (sheet 'Samples'), CATDS: 4.6663696277222499E-2", "result": 1770, "unit": "nM"}
    ]},
    {"smiles": "Cn1cc(C2=C(c3ccccc3[N+](=O)[O-])C(=O)NC2=O)c2ccccc21", "note": "[RO0317753-000]", "values": [
      {"measurement": "potency estimated from few doses", "setting": "CAMK2D; compound concentrations: 100 nM and 1000 nM (sheet 'Samples'), CATDS: 9.7402766920506798E-2", "result": 597, "unit": "nM"}
    ]},
    {"smiles": "Fc1ccc(-c2ncn(C3CCNCC3)c2-c2ccnc(Oc3ccc4c(c3)OCO4)n2)cc1", "note": "[SB-250715]", "values": [
      {"measurement": "potency estimated from few doses", "setting": "AKT3", "result": 2290, "unit": "nM"}
    ]},
    {"smiles": "Cc1ccc(-n2nc(C(C)(C)C)cc2NC(=O)Nc2ccc(OCCN3CCOCC3)cc2)cc1", "note": "[BIRB0876BS]", "values": [
      {"measurement": "potency estimated from few doses", "setting": "EPHA7", "result": 1830, "unit": "nM"}
    ]},
    {"smiles": "NC(=O)c1cccnc1COc1cc(-c2ccc(N3CCOCC3)nc2)cc2ncccc12", "note": "[BI01125081]", "values": [
      {"measurement": "potency estimated from few doses", "setting": "EPHA7", "result": 1500, "unit": "nM"}
    ]},
    {"smiles": "COc1cc(F)c(F)c(F)c1C(=O)c1cnc(NC2CCN(S(C)(=O)=O)CC2)nc1N", "note": "[RO4600703-000]", "values": [
      {"measurement": "potency estimated from few doses", "setting": "CDK12", "result": 2300, "unit": "nM"}
    ]},
    {"smiles": "CCCCCNC(=O)[C@@H]1CCCN2C(=O)CC[C@H](NC(=O)[C@H](Cc3ccc(OP(=O)(O)O)cc3)NC(C)=O)C(=O)N12", "note": "[RO0324694-000]", "values": [
      {"measurement": "potency estimated from few doses", "setting": "PSMC3; [1]", "result": 1910, "unit": "nM"}
    ]},
    {"smiles": "Nc1c(C(=O)c2ccccc2)cnn1-c1ccc(F)cc1", "note": "[RO1151246-000]", "values": [
      {"measurement": "potency estimated from few doses", "setting": "AKT3", "result": 1420, "unit": "nM"}
    ]},
    {"smiles": "Cl.Oc1ccc2ncnc(Nc3ccc(OCc4ccccc4)cc3)c2c1", "note": "[GI262866A]", "values": [
      {"measurement": "potency estimated from few doses", "setting": "CAMK2D; [1]", "result": 388, "unit": "nM"}
    ]},
    {"smiles": "COc1ccc(C2=C(Nc3cccc(O)c3)C(=O)NC2=O)cc1", "note": "[SB-390766]", "values": [
      {"measurement": "potency estimated from few doses", "setting": "PI4KA", "result": 1330, "unit": "nM"}
    ]}
  ]
}
